A short description of test [1]: cAMP Responsive Elements (CRE) small molecule antagonists, cell-based qHTS assay: qHTS cell viability counter screen (AID 2060913). Also: nearly all actives have a fitted effect of over 40% in size. The procedure, abridged: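 HEK293T CRE-bla, 2,000 cells/well, 18 h preincubation; cpd in DMSO + NKH477 0.25 uM final, 3 h 37 C/5% CO2; LiveBLAzer 2 h RT, then CellTiter-Glo 30 min RT, luminescence.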
A general note: qHTS replaces the single test concentration by a dilution series.

The nature of test [2]: cAMP Responsive Elements (CRE) small molecule agonists, cell-based qHTS assay: qHTS cell viability counter screen (AID 2060914).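 Also: viability read after 3 h of compound exposure; nearly all actives have a fitted effect of over 50% in size.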 Summed up:
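HEK 293T CRE-bla; DMEM + 10% dialyzed FBS, 25 mM HEPES; 18 h pre-incubation; compound 3 h, 37 °C/5% CO2; CellTiter-Glo added after reporter read; luminescence after 30 min RT.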

Structures are written as SMILES. Inconclusive results are not listed. Values without a mark were called inactive. Activity calls are given as the source filed them. Calls follow the shape of the dose curve; as a rule, active = well fitted cell-killing curve with a large enough effect in the repeat runs; inconclusive = weak or mixed curves, or effect the other way; inactive = flat fitted curve, though single readings scatter.
% is scaled to controls: 0 for no effect and ±100 for the full control effect.

Turning to `NC(=O)Nc1ccc(Cl)c(Cl)c1`, the Potency entry in test [1] and in test [2] was “inactive” throughout.
With `CN1CCN(C2Cc3ccccc3Sc3ccc(Cl)cc32)CC1` (stereo unspecified), the Potency result in test [1] and in test [2] was “inactive” in each case.
As for `CCCCOCCOCCOCCO`, the Potency result in test [1] and in test [2] was “inactive” throughout.
For `O=C=Nc1ccc(Cl)c(Cl)c1`, the Potency entry in test [1] and in test [2] was “inactive” in each case.
Consider `CCCc1ccc(O)cc1`, for which the Potency entry in test [1] and in test [2] was “inactive” each time.
With `O=C(O)c1ccc([N+](=O)[O-])cc1`, the Potency entry in test [1] and in test [2] was “inactive” throughout.
Take `O=C(O)c1ccc(O)cc1O`: the Potency entry in test [1] and in test [2] was “inactive” throughout.
As to `O=S(=O)(O)c1cc(S(=O)(=O)O)c2c(N=Nc3ccccc3)c(O)ccc2c1`, the Potency entry in test [1] and in test [2] was “inactive” in each case.
Regarding `CCc1cccc2c(CCO)c[nH]c12`, the Potency entry in test [1] and in test [2] was “inactive” each time.
With `Oc1ccc(-c2ccc(O)cc2)cc1`, the Potency result in test [1] and in test [2] was “inactive” throughout.
`CN1C[C@@H]2C[C@H]1CN2c1cc2c(cc1F)c(=O)c(C(=O)O)cn2C1CC1`: in test [1], the viability change, negative = cytotoxic is -0.602% [at 18.9 µM]. Besides, in test [2], the activity change, negative = cytotoxicity was 19.9% [at 18.9 µM].
Take `Cc1ccc(C(C)C)cc2c(C)ccc1-2`: the Potency entry in test [1] and in test [2] was “inactive” throughout.
On to `COCCOCCOC`, for which the Potency result in test [1] and in test [2] was “inactive” throughout.
For `O=C1[C@H](CC[C@H](O)c2ccc(F)cc2)[C@@H](c2ccc(O)cc2)N1c1ccc(F)cc1`, the Potency result in test [1] and in test [2] was “inactive” throughout.
For `C=CCc1ccc(OC)c(OC)c1`, the Potency result in test [1] and in test [2] was “inactive” in each case.
For `Cc1ccccc1OCC1CO1` (stereo unspecified), the Potency entry in test [1] and in test [2] was “inactive” throughout.
Consider `COc1cc2nc(N3CCN(C(=O)c4ccco4)CC3)nc(N)c2cc1OC`, for which the viability change, negative = cytotoxic in test [1] was 3.29% [at 18.9 µM]. Also, the activity change, negative = cytotoxicity in test [2] is 4.06% [at 18.9 µM].
With `O=C1OC(CN2CCOCC2)CN1/N=C/c1ccc([N+](=O)[O-])o1` (stereo unspecified), the Potency entry in test [1] and in test [2] was “inactive” each time.

The record behind these values is PubChem BioAssay (Tox21).
